# In PubChem BioAssay (NCATS):
# Values joined by “and” are separate entries in the source; they are usually repeats but may differ in a detail not shown here. Equal entries are not always repeated. Inconclusive results are not listed. Entries that show only a call come without a potency. More than one record can exist for a structure, and the calls need not agree. Active and inactive are the calls of the source. Calls follow the shape of the dose curve; as a rule, active = well fitted curve in the direction sought with a large enough effect; inconclusive = small, poorly fitted or top-dose-only effect, or another doubt; inactive = no such curve, though single readings can be large; an effect the other way counts as inactive or inconclusive.
# What was measured:
# [1] = qHTS assay for measurement of the activity of small molecule inhibitors on Zika virus induced Caspase-3 activity in human astrocytoma cells (AID 1224859); also: potency is read from the fitted curve at half-maximal effect
# Procedure, shortened: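 SNB-19 astrocytoma cells, 250/well, pretreated 1 h with compounds, then Zika virus at 2 FFU/cell for 6 h at 37 C; Caspase-Glo 3/7 luminescence after 30 min; percent inhibition normalised to uninfected and infected controls.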
# [2] = qHTS Screen of the MIPE 4.0 Collection Against Ewings Sarcoma (TC71) (AID 1259253); also: nearly all actives have a fitted effect of over 40% in size; also: potency is read from the fitted curve at half-maximal effect
# Procedure, shortened: (§1)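 Viability screen: 48 h incubation at 37C, 95% humidity, 5% CO2 with serially titrated compound, followed by CellTiter-Glo readout.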
# [3] = qHTS Screen of the MIPE 4.0 Collection Against Ewings Sarcoma (TC32) (AID 1259256); also: nearly all actives have a fitted effect of over 45% in size; also: potency is read from the fitted curve at half-maximal effect
# Procedure, shortened: as §1
# [4] = qHTS Screen of the MIPE 4.0 Collection Against Ewings Sarcoma (RDES) (AID 1259252); also: nearly all actives have a fitted effect of over 35% in size; also: potency is read from the fitted curve at half-maximal effect
# Procedure, shortened: as §1
# [5] = qHTS Screen of the MIPE 4.0 Collection Against Ewings Sarcoma (EW8) (AID 1259255); also: nearly all actives have a fitted effect of over 35% in size; also: potency is read from the fitted curve at half-maximal effect
# Procedure, shortened: as §1
# [6] = qHTS assay to identify small molecule inhibitors of chordoma cells - UCH-1 (AID 1259355); also: nearly all actives have a fitted effect of over 55% in size
# Procedure, shortened: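 Screening used approved and investigational drugs in 15-point titration against 800 seeded cells per well. A fixed combination of auranofin with camptothecin, doxorubicin, rubitecan and topotecan followed compound addition, and growth was scored by CellTiter-Glo after 48hr.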
# [7] = qHTS assay to identify small molecule inhibitors of chordoma cells - UCH-2 (AID 1259356); also: series mostly up to about 46 µM
# [8] = Identifying Small Molecule Inhibitors of Pancreatic Cancer Stem Cells (A2780, Spheroid) (AID 1259357); details: Potency: A2780 spheroid viability;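 also: compound exposure lasted 48 h before the ATP luminescence read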; also: potency is read from the fitted curve at half-maximal effect
# Procedure, shortened: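 Adherent (2D) versus sphere (3D) formats; spheres generated 14 d in SCM beforehand. Compound transferred by pin tool after 4 h, 48 h incubation, CellTiter-Glo endpoint.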
# [9] = Identifying Small Molecule Inhibitors of Pancreatic Cancer Stem Cells (SN12C, Adherent) (AID 1259358);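 also: cell survival measured after 48 h of compound exposure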; also: potency is read from the fitted curve at half-maximal effect
# Procedure, shortened: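 Monolayer and spheroid cultures are compared. Spheroids form over 14 days in stem cell medium on hydrogel-coated low-attachment plates, then are exposed to compound for 48 h before CellTiter-Glo luminescence.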
# [10] = Identifying Small Molecule Inhibitors of Pancreatic Cancer Stem Cells (Panc1, Spheroid) (AID 1259359);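 also: potency is read from the fitted curve at half-maximal effect; compound exposure lasted 48 h before reading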
# Procedure, shortened: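 Luminescent ATP readout (CellTiter-Glo) quantifies surviving cells after a 48 h drug incubation. Normalization uses DMSO wells as no inhibition and media-only wells as full inhibition; bortezomib served as positive control.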
smiles,measurement,setting,value
CCOc1cc(C=C2C(=O)N(c3ccccc3)N=C2C)cc(Cl)c1OCC(=O)OC,Potency,[1],inactive
same,Potency,[2],inactive
same,Potency,[3],5.9 µM (active)
Fc1ccc(Cl)cc1-c1nc(Nc2ccncc2)c2nccnc2n1,Potency,[1],inactive
same,Potency,[4],inactive
same,Potency,[3],1.32 µM (active)
COc1cc2nccc(Oc3ccc(NC(=O)NC4CC4)c(Cl)c3)c2cc1C(N)=O,Potency,[1],inactive
same,Potency,[2],1.05 µM (active)
same,Potency,[5],0.469 µM (active)
same,Potency,[3],1.05 µM (active)
Nc1nc2[nH]cc(CCc3ccc(C(=O)N[C@@H](CCC(=O)O)C(=O)O)cc3)c2c(=O)[nH]1,Potency,[1],inactive
same,Potency,[2],0.264 µM (active)
same,Potency,[3],0.662 µM (active)
same,Potency,[6],inactive
same,outcome,[7],inactive
same,Potency,[8],inactive
CC(C=CC1=C(C)CCCC1(C)C)=CC=CC(C)=CC(=O)O,Potency,[1],inactive
same,Potency,[4],23.5 µM (active)
same,Potency,[5],20.9 µM (active) and 9.35 µM (active)
same,Potency,[3],20.9 µM (active) and 3.72 µM (active)
C1COC(NC(C2CC2)C2CC2)=N1,Potency,[1],inactive
same,Potency,[2],inactive
same,Potency,[5],inactive
same,Potency,[3],inactive
same,Potency,[6],inactive
same,outcome,[7],inactive
COc1c(Cl)cc2c([nH]c3cnccc32)c1NC(=O)c1cccnc1C,Potency,[1],inactive
same,Potency,[4],0.59 µM (active)
same,Potency,[9],inactive
Cc1cc([C@@H](C)Nc2ccccc2C(=O)O)c2nc(N3CCOCC3)cc(=O)n2c1,Potency,[1],inactive
same,Potency,[2],34 µM (active)
same,Potency,[3],34 µM (active)
same,Potency,[9],9.35 µM (active)
C[C@]12CC[C@H](O)CC1=CC[C@@H]1[C@H]2CC[C@]2(C)C(c3cccnc3)=CC[C@H]12,Potency,[1],inactive
same,Potency,[2],inactive
same,Potency,[5],inactive
same,Potency,[9],inactive
Nc1nccc(-c2ccc3noc(-c4ccc(Cl)cc4)c3c2)n1,Potency,[1],inactive
same,Potency,[4],5.9 µM (active)
same,Potency,[3],23.5 µM (active)
O=c1[nH]c(-c2ccc(C(F)(F)F)cc2)nc2c1CSCC2,Potency,[1],inactive
same,Potency,[4],23.5 µM (active)
same,Potency,[5],20.9 µM (active)
same,Potency,[3],23.5 µM (active)
same,Potency,[9],inactive
Cc1n[nH]c(C)c1Cc1sc2c(c1C(=O)N1C[C@H](O)CO1)c(=O)n(C)c(=O)n2CC(C)C,Potency,[1],inactive
same,Potency,[2],0.166 µM (active)
same,Potency,[3],0.105 µM (active)
same,Potency,[8],inactive
same,Potency,[9],inactive
CC(C)OC(=O)C1=CN(C(=O)c2ccc(F)c(F)c2)CC(C)(C)c2c1[nH]c1ccccc21,Potency,[1],inactive
same,Potency,[2],inactive
same,Potency,[5],inactive
same,Potency,[3],inactive
same,Potency,[9],inactive
N[C@@H]1CONC1=O,Potency,[1],inactive
same,Potency,[2],inactive
same,Potency,[5],inactive
same,Potency,[3],inactive
same,Potency,[6],inactive
same,outcome,[7],inactive
CC(c1cc2ccccc2s1)N(O)C(N)=O (stereo not given),Potency,[1],inactive
same,Potency,[2],inactive
same,Potency,[5],inactive
same,Potency,[3],inactive
same,Potency,[6],inactive
same,outcome,[7],inactive
CCC(C)n1ncn(-c2ccc(N3CCN(c4ccc(OC[C@H]5CO[C@](Cn6cncn6)(c6ccc(Cl)cc6Cl)O5)cc4)CC3)cc2)c1=O (stereo not given in full),Potency,[1],inactive
same,Potency,[2],inactive
same,Potency,[5],inactive
same,Potency,[3],inactive
same,outcome,[7],inactive
same,Potency,[8],4.69 µM (active)
same,Potency,[9],inactive
Cc1oncc1C(=O)Nc1ccc(C(F)(F)F)cc1,Potency,[1],inactive and 2.64 µM (active)
same,Potency,[2],18.7 µM (active)
same,Potency,[5],20.9 µM (active)
same,Potency,[6],inactive
same,outcome,[7],inactive
same,Potency,[8],inactive
CC(C)(Sc1ccc(CCN(CCCCC2CCCCC2)C(=O)NC2CCCCC2)cc1)C(=O)O,Potency,[1],inactive
same,Potency,[2],inactive
same,Potency,[5],4.69 µM (active)
same,Potency,[3],18.7 µM (active)
same,Potency,[9],inactive
CCOC(=O)N[C@@H]1CC[C@@H]2[C@@H](C1)C[C@H]1C(=O)O[C@H](C)[C@H]1[C@@H]2C=Cc1ccc(-c2cccc(F)c2)cn1,Potency,[1],inactive
same,Potency,[2],20.9 µM (active)
same,Potency,[3],18.7 µM (active)
COc1ccccc1[C@H](c1cccc2ccccc12)[C@@](C)(C#N)C(=O)N1CCC(c2cccc(C(F)(F)F)c2)CC1,Potency,[1],inactive
same,Potency,[2],10.5 µM (active)
same,Potency,[5],6.62 µM (active)
same,Potency,[3],13.2 µM (active)
O=C(NOC[C@H](O)CO)c1ccc(F)c(F)c1Nc1ccc(I)cc1F,Potency,[1],inactive
same,Potency,[4],23.5 µM (active)
same,Potency,[9],9.35 µM (active)
CS(=O)(=O)Oc1ccc2c(NC(N)=O)c(C(=O)c3ccc(Cl)cc3Cl)oc2c1,Potency,[1],inactive
same,Potency,[2],14.8 µM (active)
same,Potency,[5],23.5 µM (active)
same,Potency,[8],11.8 µM (active)
same,Potency,[9],inactive
Cc1ccc(NC(=O)c2cccc(C(C)(C)C#N)c2)cc1Nc1ccc2ncn(C)c(=O)c2c1,Potency,[1],inactive
same,Potency,[4],14.8 µM (active)
same,Potency,[5],14.8 µM (active)
same,Potency,[9],7.43 µM (active)
COc1ccc(CCN2CCN(CCCc3ccccc3)CC2)cc1OC,Potency,[1],inactive
same,Potency,[4],inactive
same,Potency,[3],inactive
CNC[C@H](O)c1cccc(O)c1,Potency,[1],inactive
same,Potency,[2],inactive
same,Potency,[5],inactive
same,Potency,[3],inactive
same,Potency,[6],inactive
same,outcome,[7],inactive
COc1ccc2c3n(c(=NC(=O)c4cccnc4)nc2c1OC)CCN3,Potency,[1],inactive
same,Potency,[2],10.5 µM (active)
same,Potency,[3],8.33 µM (active)
same,Potency,[8],3.32 µM (active)
same,Potency,[9],3.72 µM (active)
CCCC(CCC)C(=O)O,Potency,[1],inactive
same,Potency,[2],inactive
same,Potency,[3],inactive
same,Potency,[6],inactive
same,outcome,[7],inactive
CCOc1cc(C(=O)Nc2ccc(Cl)c(-c3nc4ccccc4[nH]3)c2)cc(OCC)c1OCC,Potency,[1],inactive
same,Potency,[4],14.8 µM (active)
same,Potency,[3],20.9 µM (active)
same,Potency,[9],inactive
COc1ccc2nc(S(=O)Cc3ncc(C)c(OC)c3C)[nH]c2c1 (stereo not given),Potency,[1],inactive
same,Potency,[4],16.6 µM (active)
same,Potency,[5],inactive
same,Potency,[6],inactive
same,outcome,[7],inactive
same,Potency,[9],inactive
Nc1nc2c(ncn2COCCO)c(=O)[nH]1,Potency,[1],inactive
same,Potency,[2],inactive
same,Potency,[5],inactive
same,Potency,[3],inactive
same,Potency,[6],inactive
same,outcome,[7],inactive
COc1cc(Nc2ncc3c(n2)-c2ccc(Cl)cc2C(c2c(F)cccc2OC)=NC3)ccc1C(=O)O,Potency,[1],inactive
same,Potency,[2],1.87 µM (active)
same,Potency,[5],0.0743 µM (active)
same,Potency,[3],0.059 µM (active)
Cc1cccc(-c2[nH]c(C(C)(C)C)nc2-c2ccc3nccnc3c2)n1,Potency,[4],16.6 µM (active)
same,Potency,[2],26.4 µM (active)
same,Potency,[5],23.5 µM (active)
same,Potency,[3],20.9 µM (active)
same,Potency,[10],8.33 µM (active)
CCN(c1ccccc1)c1cc(NC)[n+](C)c(C)n1,Potency,[1],inactive
same,Potency,[2],inactive
same,Potency,[3],16.6 µM (active)
same,Potency,[9],inactive
CCCn1c(=O)c2[nH]c(C34CC5CC3C[C@@H](C5)C4)nc2n(CCC)c1=O,Potency,[1],inactive
same,Potency,[9],inactive
CCCS(=O)(=O)Nc1ccc(F)c(C(=O)c2c[nH]c3ncc(-c4ccc(Cl)cc4)cc23)c1F,Potency,[1],inactive
same,Potency,[2],14.8 µM (active)
same,Potency,[3],20.9 µM (active)
same,Potency,[9],inactive
CNCc1ccc(-c2[nH]c3cc(F)cc4c3c2CCNC4=O)cc1,Potency,[1],inactive
same,Potency,[3],16.6 µM (active)
Cc1cccc(-c2nn(C(=S)Nc3ccccc3)cc2-c2ccnc3ccccc23)n1,Potency,[1],inactive
same,Potency,[5],inactive
same,Potency,[3],inactive
same,Potency,[9],inactive
NC[C@H](O)c1ccc(O)c(O)c1,Potency,[4],inactive
same,Potency,[2],inactive
same,Potency,[5],inactive
same,Potency,[3],inactive
same,Potency,[6],inactive
same,outcome,[7],inactive
OC(CN1CCC(Cc2ccc(F)cc2)CC1)c1ccc(Cl)cc1 (stereo not given),Potency,[4],inactive
same,Potency,[2],inactive
same,Potency,[5],inactive
same,Potency,[3],inactive
same,"activity, negative = inhibition",[6],16.1% [at 9.21 µM] (inactive)
same,outcome,[7],inactive
same,Potency,[9],inactive
Nc1nc2ccc(OC(F)(F)F)cc2s1,Potency,[1],inactive
same,Potency,[6],inactive
same,outcome,[7],inactive
O=C1CCC(N2C(=O)c3ccccc3C2=O)C(=O)N1 (stereo not given),Potency,[4],inactive
same,Potency,[2],inactive
same,Potency,[5],inactive
same,Potency,[3],0.0037 µM (active)
same,Potency,[6],inactive
same,outcome,[7],inactive
Nc1ccc(S(=O)(=O)Nc2ccnn2-c2ccccc2)cc1,Potency,[4],inactive
same,Potency,[2],inactive
same,Potency,[5],inactive
same,Potency,[3],inactive
same,Potency,[6],inactive
same,outcome,[7],inactive
N=c1nc(N2CCCCC2)cc(N)n1O,Potency,[4],inactive
same,Potency,[2],inactive
same,Potency,[5],inactive
same,Potency,[3],inactive
same,Potency,[6],inactive
same,outcome,[7],inactive
CC[C@@H](C)[C@H](NC(=O)[C@H](CC1CCCCC1)NC(=O)c1ccno1)C(=O)N1CCC2(CCc3ccccc32)CC1,Potency,[1],inactive
same,Potency,[9],inactive
